# Results: PubChem BioAssay (NCI)
# The panel holds about 83,000 compounds, 20% with a hit somewhere; the sample as a whole holds those more often.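 How to read the values: 0–100, growth inhibition (40 = 60% inhibited); 0, no net growth; -100 to 0, cell death (-40 = 40% of starting cells died; -100 = all dead).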 Values without a mark were called inactive. Activity calls are given as the source filed them.
# Tested on: NCI-H226 lung
# Assay: NCI-60 one-dose screen, 48 h (100 = growth as untreated, 0 = no growth, -100 = all killed)
# Settings: 10 µM
# Protocol: Growth inhibition of the NCI-H226 human Non-Small Cell Lung tumor cell line is measured as a screen for anti-cancer activity. Cells are grown in 96 well plates and exposed to the test compound for 48 hours. Compounds are tested at a single concentration, which is 10^-5 M for most compounds. The reported endpoint is percent growth (GI% or GIPRCNT), where numbers from 0 - 100% represent growth inhibition, and numbers from -100% - 0 represent cell death. For example, a value of 40 represents 60% growth inhibition. A value of 0 means no net growth occurred over the course of the experiment. A value of -40 indicates 40% of cells at the beginning of the experiment died by the end of the experiment. A value of -100 means all cells are dead at the end of the experiment.
# NCI-60 Human Tumor Cell Lines Screen was performed using the standard one-dose NCI protocol, which is described in more detail at https://dtp.cancer.gov/discovery_development/nci-60/default.htm.
# Compounds with GIPRCNT values below 10 were considered active. Activity score was based on GIPRCNT using the following formula: […]
# Score is 0 for GIPRCNT values of 100 or above, 50 for GIPRCNT values of 0, and 100 for GIPRCNT values of -100.
row,SMILES,growth
1,O=C(NCCCNS(=O)(=O)c1ccc(Cl)cc1)Nc1ccc(-n2cc(-c3ccncc3)c(-c3ccc(Cl)c(O)c3)n2)cc1,41%
2,O=C1CCn2c1c(O)c1ccccc1c2=O,101%
3,O=C(CSc1nnc(-c2cccnc2SCc2ccccc2)o1)Nc1nc(Cl)cc(Cl)n1,83.7%
4,CC(=O)C1N=NCC1c1ccccc1 (stereo not given),98%
5,Cc1cc(O)ccc1C1=NN(c2ccc(S(C)(=O)=O)cc2)C(=O)CC1,93.3%
6,Clc1ccc(C2=NN=C3C(Cc4ccccc4)=Nc4ccccc4N3C2)cc1,92.8%
7,Nc1nc(-c2ccc(Cl)cc2)cc(-c2cc3ccccc3oc2=O)n1,88.9%
8,O=C1/C=C/[C@@H](O)[C@@H]2C[C@@H](O)C[C@H]2/C=C/CCC[C@H](CCc2ccc(C(F)(F)F)cc2)O1,0.477% (active)
9,C=C/C(C)=C/C[C@]1(C)[C@H](C)[C@@H](OC(=O)CCC)[C@H](O)[C@@]23C(=C[C@H](OC)C[C@@H]12)[C@@H](OC(=O)CCC)O[C@H]3OC(C)=O,-52.9% (active)
10,CC(C)(C)c1ccc(S(=O)(=O)N[C@H]2CC[C@H]3[C@@H]4CCc5cc(O)c([N+](=O)[O-])cc5[C@H]4CC[C@]23C)cc1,80%
11,O=C(Nc1ccc(OS(=O)(=O)c2ccccc2)cc1)C1CCCCC1,87%
12,S=C(SSC(=S)N(c1ccccc1)c1ccccc1)N(c1ccccc1)c1ccccc1,99.2%
13,COc1cc(-c2nn(-c3ccc(NC(=O)NCCCNC(=O)c4ccccc4)cc3)cc2-c2ccncc2)ccc1Cl,56.1%
14,COc1cc2c3c(n(C4CCN(C)CC4)c(=O)c2cc1OC)-c1cc2c(cc1C3=O)OCO2,60.8%
15,COc1ccc2c(c1)C(CC(=O)NN)CCC2 (stereo not given),101%
16,COc1ccc2c(c1)OC(N)=C(C#N)C2c1cc(OC)c(OC)c(OC)c1 (stereo not given),54.2%
17,CCC(=O)OC1CCC2C3CCC(=O)OC3C(C)(CCC(=O)O)CC12C (stereo not given),60.1%
18,CCc1ccc(-c2ccc(-n3nc(C)c4c(N)nc(Cc5ccccc5)nc43)cc2)cc1,56.6%
19,OCC1OC(n2ccc3c(NO)ncnc32)C(O)C1O (stereo not given),-10.3% (active)
20,COc1ccccc1-n1c(-c2csc(NC(C)=O)n2)n[nH]c1=S,96.7%

row,SMILES,growth
1,COC(=O)c1c[nH]c2cc(OC(C)C)c(OC(C)C)cc2c1=O,92.9%
2,CCOC(=O)C1=CSC2=NC3=C(CCC/C3=C\c3ccc(Cl)cc3)C(c3ccc(Cl)cc3)N12 (stereo not given),92.2%
3,CC(C)N(CCOc1cccc(-c2nc3sccn3c2-c2ccnc(S(C)(=O)=O)n2)c1)C(C)C,67.5%
4,C[C@]12CC[C@@H]3c4ccc(O)cc4CC[C@H]3[C@@H]1CC[C@@H]2NS(=O)(=O)c1ccc(C(F)(F)F)cc1,51.6%
5,COc1ccc(-c2nn(-c3cccc(Cl)c3)cc2-c2cc(-c3ccccc3)[nH]c(=O)c2C#N)cc1,24%
6,O=C1/C=C/[C@@H](O)[C@@H]2C[C@@H](O)C[C@H]2/C=C/CCC[C@@H](C(F)(F)F)O1,59.9%
7,CC(=O)O[C@@]12CO[C@@H]1C[C@H](O)[C@@]1(C)C(=O)[C@H](O)C3=C(C)[C@@H](OC(=O)[C@H](O)[C@@H](NC(=O)OC(C)(C)C)c4ccccc4)C[C@@](O)([C@@H](OC(=O)c4ccccc4)C12)C3(C)C (stereo not given in full),61.5%
8,S=c1cnc2ccccc2[nH]1,107%
9,CN(C)c1ccc(/C=N/NC(=O)c2ccccc2Nc2cccc(C(F)(F)F)c2)cc1,101%
10,O=S(=O)(O)c1ccc(Cl)cc1,97.3%
11,Cc1ccc(S(=O)(=O)N/N=C2\CCCc3ccccc32)cc1,90.9%
12,C=C(NC(=O)C(=C)NC(=O)c1csc(C2=NC3c4csc(n4)C4NC(=O)c5csc(n5)C(C(C)(O)C(C)O)NC(=O)C5CSC(=N5)C(=CC)NC(=O)C(C(C)O)NC(=O)c5csc(n5)C3(CC2)NC(=O)C(C)NC(=O)C(=C)NC(=O)C(C)NC(=O)C(C(C)CC)NC2C=Cc3c(C(C)O)cc(nc3C2O)C(=O)OC4C)n1)C(N)=O (stereo not given),-59.6% (active)
13,Cc1cc(SCc2ccccc2)nc(N)n1,115%
14,CC(=O)N[C@H](C(=O)N[C@@H](CCCNC(=N)N)C(=O)N[C@@H](CCCCN)C(=O)N[C@@H](CCCNC(=N)N)C(=O)NC(C(=O)N[C@@H](CC(C)C)C(=O)N[C@@H](CCCNC(=N)N)C(=O)N[C@@]1(C)CCC/C=C\CCC[C@@](C)(C(=O)N[C@@H](CCCNC(=N)N)C(=O)N[C@@H](CCC(=O)O)C(=O)N[C@@H](CC(C)C)C(=O)N[C@H](C(=O)N[C@@H](CCC(=O)O)C(N)=O)C(C)C)NC(=O)[C@H](CCC(N)=O)NC(=O)[C@H](CC(C)C)NC(=O)[C@H](CC(C)C)NC1=O)[C@@H](C)O)C(C)C (stereo not given in full),7.17% (active)
15,COc1cc(OC)c2c(=O)c(O)c(-c3ccccc3)oc2c1,69.3%
16,COc1cc2cc(Oc3ccc(NC(=O)Nc4ccc(Cl)c(C(F)(F)F)c4)cc3)c(C)nc2cc1OC,4.49% (active)
17,OCC1OC(n2cnc3c(NCc4ccco4)ncnc32)C(O)C1O (stereo not given),51.8%
18,COc1cc(-c2csc(NC(=O)Nc3cc(C(F)(F)F)cc(C(F)(F)F)c3)n2)cc(OC)c1OC,24.8%
19,C=CCN(CC=C)C(=O)[C@H](CC)[C@@H]1CC[C@@H](C)[C@@H]([C@H](C)[C@@H](O)[C@@H](C)C(=O)[C@H](CC)C2O[C@]3(C=CC(=O)[C@]4(CC[C@@](C)([C@H]5CC[C@](O)(CC)[C@H](C)O5)O4)O3)[C@H](C)C[C@@H]2C)O1 (stereo not given in full),13.8%
20,COc1ccc(-c2csc(NC(=O)c3ccc(Cc4n[nH]c(=O)c5cccnc45)cc3)n2)cc1,71.4%
